In the library only some 3.2% were active in any assay of this set; here they are far more common.
APOBEC3G inh – blocks human APOBEC3G single-stranded DNA deamination; Q9HC16; recombinant A3G, ssDNA deamination FAM/TAMRA fluorescence; inhibition, % at 20 µM; 330,000 compounds, 0.28% hits;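 active = inhibition of at least 40% at 20 µM, with no more than 30% in the related APOBEC3A deaminase screen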;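 also: plate controls were DMSO wells with A3G for no effect and wells lacking A3G enzyme for full effect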
AHR activator – activators of human aryl hydrocarbon receptor; activation, % at 5 µM; 320,000 compounds, 2.5% hits; P35869; AHR-responsive luciferase reporter cells, luminescence; in the data active = activation above about 47%;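 also: 0% = vehicle wells and 100% = reference agonist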
NTR1 agonist – NTR1 (human) agonism; activation, % at 20 µM; NTR1-U2OS beta-arrestin-GFP spot imaging, agonist mode; AID 493036; P30989; 330,000 compounds, 0.17% hits;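 active = activation at or above 40% of the spot to cytoplasm intensity ratio, with at least 20 cells analyzed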;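 also: 0% = DMSO without peptide and 100% = 100 nM NTR1 peptide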
APOBEC3A inh – human APOBEC3A DNA deaminase inhibition; inhibition, % at 20 µM; P31941; 330,000 compounds, 0.41% hits; AID 493011; recombinant A3A, FAM/TAMRA ssDNA deamination fluorescence;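 active = at least 40% inhibition at 20 µM here, with at most 30% in a related deaminase screen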;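 also: plate controls were A3A with DMSO for no effect and wells lacking A3A enzyme for full effect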
AHR act confirm – human AHR activation, confirmation | shares compounds with AHR activator | human cells, AHR-responsive luciferase reporter, luminescence | activation, % at 9 µM | 2,300 compounds, 87% hits; in the data active = activation above about 49%;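 also: HepG2 hepatoma cells carrying a DRE-driven firefly luciferase reporter; 0% = vehicle wells and 100% = reference agonist wells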
PXR act counter – counter-screen for AHR activators: human PXR activators. cell-based PXR reporter, luciferase luminescence. shares compounds with AHR activator. activation, % at 11.6 µM. AID 434939. 2,300 compounds, 88% hits; in the data active = activation above about 11%;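 also: human hepatoma DPX-2 cells expressing full-length human PXR; 0% = DMSO and 100% = reference agonist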
Target sequence (O75469 whole entry, looked up): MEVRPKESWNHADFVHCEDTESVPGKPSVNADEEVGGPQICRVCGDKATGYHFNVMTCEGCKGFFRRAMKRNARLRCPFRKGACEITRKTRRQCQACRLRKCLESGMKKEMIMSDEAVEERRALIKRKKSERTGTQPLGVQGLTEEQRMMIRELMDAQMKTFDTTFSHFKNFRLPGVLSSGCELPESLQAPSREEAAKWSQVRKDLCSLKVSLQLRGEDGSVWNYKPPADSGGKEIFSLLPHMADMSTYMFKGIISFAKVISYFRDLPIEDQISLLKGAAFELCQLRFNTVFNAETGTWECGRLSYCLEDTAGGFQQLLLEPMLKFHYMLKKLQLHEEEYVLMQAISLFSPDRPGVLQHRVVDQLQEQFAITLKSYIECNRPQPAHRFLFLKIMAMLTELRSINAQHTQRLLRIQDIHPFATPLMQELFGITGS
Starred values were filed as active, the others as inactive; . = no result shown.

SMILES	APOBEC3G inh	AHR activator	NTR1 agonist	APOBEC3A inh	AHR act confirm	PXR act counter
COc1ccc2ncc(S(=O)(=O)c3ccccc3)c(N3CCN(c4ccccc4)CC3)c2c1	-4	6	4	0	.	.
O=C(Nc1ccc(Cl)cc1)Nc1ccon1	-7	97*	1	6	76*	14*
Cc1cc(C)nc(Nc2cccc3ccccc23)n1	-4	131*	1	-11	109*	19*
Cc1ccc(NC2=C(NC(=O)c3ccccc3)C(=O)c3ccccc3C2=O)cc1Cl	-4	104*	7	-4	106*	93*
c1ccc(OCCOc2ncnc3sccc23)cc1	0	138*	0	2	121*	45*
CC(C)=CCc1c(O)cc(O)c2c1OC(c1ccc(O)cc1)CC2=O (configuration not stated)	-7	9	6	-5	.	.
Cc1c(NC(=O)Cc2ccccc2)cccc1C(=O)NN1C(=O)c2ccccc2C1=O	-11	-1	0	-1	.	.
CN(C)C(/C=C/Nc1ccc(C#N)cc1)=C(C#N)C#N	3	109*	0	1	102*	25*
COc1ccc(-c2nc3ncccc3o2)cc1NC(=O)c1cccs1	-4	81*	2	1	43	30*
CC1(C)CC(=O)C(N=Nc2ccc(S(=O)(=O)N3CCOCC3)cc2)=C(O)C1	1	1	0	5	.	.
O=C(Nc1nc2ccccc2s1)c1ccc(N2CCCCC2)c([N+](=O)[O-])c1	-6	12	6	-1	.	.
O=C(CCC(=O)N1CCN(c2cccc(Cl)c2)CC1)c1cccs1	3	4	0	2	.	.
O=c1c2ccccc2cnn1-c1ccc(Br)cc1	-3	136*	-1	1	109*	38*
CCn1c(C)c(C(C)=O)c(N2CCN(c3ccc(OC)cc3)CC2)nc1=S	-3	86*	-1	-1	38	26*
COCCn1c(SCC(=O)NCCc2ccccc2)nc2c([nH]c3ccccc32)c1=O	-7	120*	-1	-5	72*	205*
Cc1cccc(NC(=O)c2sc3nc(N)c(C#N)cc3c2N)c1	.	111*	.	.	61*	29*
CCc1c(C)nc2cc(-c3ccc(Cl)cc3)[nH]n2c1=O	-5	113*	0	-6	95*	22*
NC(=O)c1c(NC(=O)c2cc3ccccc3o2)sc2c1CCC2	7	86*	0	8	48*	7
Cc1cc(-c2n[nH]c(=S)n2/N=C/C(Cl)=C/c2ccccc2)n[nH]1	25	18	5	-3	.	.
CCNc1sc(C(=O)c2cccs2)c(N)c1C#N	-6	12	-2	-4	.	.
CCOc1ccc(Nc2nc(N(C)c3ccccc3)nc(N)c2[N+](=O)[O-])cc1	-7	2	6	-1	.	.
O=C(Nc1ccccn1)C(=O)Nc1ccccn1	10	4	1	-5	.	.
CCCCc1nc2c(C)c(N)cnc2n1Cc1cccc([N+](=O)[O-])c1	-4	1	0	-2	.	.
CCOC(=O)C1=CN(Cc2cccc(F)c2)S(=O)(=O)N(CC)C1c1ccc(F)c(Cl)c1 (configuration not stated)	1	.	2	1	.	.
Cc1sc2ncnc(SCC(=O)Nc3ccc(S(=O)(=O)N4CCOCC4)cc3)c2c1C	-9	3	3	5	.	.
SMILES	APOBEC3G inh	AHR activator	NTR1 agonist	APOBEC3A inh	AHR act confirm	PXR act counter
COc1ccc(-c2csc(Nc3cccc(C)n3)n2)cc1	-8	88*	8	-5	97*	19*
O=C1c2ccccc2C(=O)N1c1ccc(Cl)cc1	-3	88*	-1	5	62*	13*
CCn1nnnc1SCC(=O)Nc1nc2ccccc2s1	-3	86*	1	-2	61*	42*
COc1cc2[nH]c(-c3cccc(F)c3)cc(=O)c2cc1OC	2	91*	-7	-1	54*	.
O=C1NC(c2cccs2)Nc2sc3c(c21)CCCC3 (configuration not stated)	4	93*	3	6	128*	37*
Cc1nn(Cc2ccccc2Cl)c2sc(C(=O)Nc3nccs3)cc12	-7	102*	5	0	119*	99*
COc1cc(OC)cc(C(=O)O/N=C(\N)c2cccc(C)c2)c1	-5	41	6	-1	.	.
CCn1c(C(=O)O)c(S(=O)(=O)c2ccc(Cl)cc2)c2ccccc21	-8	.	-1	-4	.	.
COc1ccc(Nc2nccc(-c3cccc(N)c3)n2)cc1	-7	132*	4	-3	54*	30*
CCOC(=O)c1c(C)[nH]c(C)c1C(=O)CSc1nc2ccccc2n1CCC#N	-3	99*	0	1	5	79*
Nc1c(C(=O)N2CCCCC2)sc2nc3c(cc12)CCCC3	-4	-12	0	1	.	.
c1ccc(-c2nc3c(ccc4ccccc43)[nH]2)nc1	-4	95*	-1	-2	138*	11*
O=C(COC(=O)CCCN1C(=O)c2cccc3cccc(c23)C1=O)Nc1cccc(Br)c1	0	1	2	-1	.	.
COc1ccc(CCNC(=O)COC(=O)c2cc(S(=O)(=O)N3CCOCC3)ccc2C)cc1OC	-5	0	2	0	.	.
C/C(=N/Nc1nc(-c2ccc(Cl)cc2)cs1)c1cccs1	-3	104*	-4	-2	132*	17*
Cc1sc2cc3c(c(C(=O)c4ccccc4)[n+]2c1C)-c1cccc2cccc-3c12	.	7	.	.	.	.
O=C(Nc1cc(-c2nc3ncccc3o2)ccc1Cl)c1cccs1	-5	134*	4	5	98*	47*
N#Cc1ccccc1NC(=O)COc1ccccc1C(=O)Nc1ccccc1	-7	93*	0	-1	95*	41*
Cc1c(NC(=O)COC(=O)C2=COCCO2)cccc1[N+](=O)[O-]	3	1	0	0	.	.
COc1cccc(NC(=O)c2ccc3c(c2)OCO3)c1	-5	134*	0	-5	35	26*
Cc1cccc(NC(=O)c2cc(=O)[nH]c3ccccc23)c1	-7	89*	0	-6	90*	11*
C=CCNC(=S)N/N=C/c1ccc(-c2ccc(Br)cc2)o1	-5	81*	7	1	132*	19*
Cc1ccc(C(=O)Nc2ccccc2C(=O)Nc2ccccn2)cc1Cl	1	18	-1	-7	.	.
CCOC(=O)[C@@H]1[C@H]2COc3cc(OC)ccc3[C@@H]2N2C(=O)N(c3cccc(F)c3)C(=O)[C@]12C	4	-5	-1	0	.	.
COc1ccc(Nc2nc(-c3sc(C)nc3C)cs2)cc1	-4	44	2	-5	.	.

Compound activity: PubChem, several laboratories
